Experiment [1] in a line: reducers of endogenous Her2 protein level, primary screen, SKBR3 breast tumor cells, AlphaScreen, ATP viability (AID 461;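 active means Her2 level under about 52% in both replicate screens, with viability over 70% of control, limit read from the data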;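 on Her2 level: lower value means less Her2 protein in the cells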;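 on viability: percent of carrier control wells set as 100% viability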). The following applies: 18-24 h, measured here: SKBR3 viability, ATP luminescence, at 10 µM. In general terms: In Alpha technology, singlet oxygen from a donor bead excites a nearby acceptor bead.
Experiment [2] has as its target Receptor tyrosine-protein kinase erbB-2 (Homo sapiens) (UniProt P04626). Described as above. The following applies: 18-24 h, at 10 µM, stronger effect = lower value.
Experiment [3] can be described thus: SK-BR-3 cell growth inhibitors, pilot screen, 24 h, human (AID 572;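 active means viability at or below 10% of carrier control in both of two separate runs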;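 further: compound exposure lasted between 18 and 24 h rather than exactly 24 h; 100% = carrier-treated control wells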). The following applies: SK-BR-3 viability, CellTiter-Glo luminescence, at 10 µM, stronger effect = lower value.
The nature of experiment [4]: HUVEC growth inhibition – cell-based, human, primary screen (AID 575;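 active means viability at or below 30% in both replicate assays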;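 further: 100% = median of untreated cell wells with 0.1% DMSO on each plate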). The following applies: HUVEC proliferation, CellTiter-Glo luminescence, 72 h; at 10 µM; stronger effect = lower value. In general terms: Cellular ATP, detected with luciferase, serves as a proxy for viable cell number.
The nature of experiment [5]: growth inhibitors of H69AR lung tumor, primary screen, human, duplicate replicates (AID 580;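 active means viability at or under a set limit in both replicates, limit being median viability minus 3 SD, cut at about 48% in these data, passing the limit was not always enough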;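 further: 100% = mean luminescence of untreated wells and 0% = no signal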). The note with it: H69AR lung tumor cells viability, ATP luminescence, 72 h; at 10 µM; stronger effect = lower value.
A short description of experiment [6]: reversal of MRP1-mediated doxorubicin resistance, pilot screen, H69AR cells, doxorubicin co-treatment (AID 601). The note with it: CellTiter-Glo, 72 h, at 10 µM; for differential viability (reversal): stronger effect = higher value.
The nature of experiment [7]: 384-well plate pilot, post-Golgi transport modulator project, inhibition of yeast transport mutant growth (AID 636; in the data active means inhibition above about 31%). The following applies: absorbance 615 nm, about 18 h, stronger effect = higher value.
A short description of experiment [8]: growth suppression of yeast trafficking mutant, preliminary HTS, modulators of trafficking downstream of Golgi apparatus project, 1536-format plate, OD 615 nm (AID 637; in the data active means inhibition above about 30%). The note with it: yeast transport mutant growth, absorbance 615 nm, 18 h; stronger effect = higher value.
Experiment [9] can be described thus: OD615 S. cerevisiae growth inhibition, permissive medium, pilot counter-assay, permissive growth control for S. cerevisiae lifespan shortening project (AID 705;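 active means growth inhibition above 25% in both replicates, a cutoff set 3 SD above the mean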). The following applies: OD615, 24 h, at 10 µM, stronger effect = higher value.
Experiment [10] in a line: Restrictive medium S. cerevisiae growth inhibition, OD615, pilot screen of yeast lifespan reduction project, restrictive growth control (AID 706;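 active means growth inhibition above a set limit, 3 SD over mean compound inhibition, in both replicates, cut at about 43% in these data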;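 further: modified DeaD lifespan yeast strain shifted to restrictive glucose medium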). The following applies: OD615, 48 h, at 10 µM, stronger effect = higher value.
The nature of experiment [11]: viability gain of MRP-1-high H69AR cells under doxorubicin, pilot screen, MRP-1 activator project, CellTiter-Glo, duplicate (AID 807;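 active means viability increase at or above a cutoff of the median across tested compounds plus 3 SD, cut at about 8.5% in these data, passing the limit was not always enough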;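 further: compound pretreatment 18-22 h then 72 h combined with doxorubicin; 0% = doxorubicin alone and 100% = vehicle without doxorubicin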). The note with it: H69AR viability with doxorubicin, CellTiter-Glo luminescence; at 10 µM; stronger effect = higher value.
Experiment [12] can be described thus: growth suppression of PTEN-deleted HCT116, pilot screen, cell-based, HCT116 clonal line, CellTiter-Glo (AID 824;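 active means viability at or below 27.92% in each of two runs, the all-compound median minus 4 SD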;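 further: 0% = 20 µM Hyamine control and 100% = vehicle cell control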). The following applies: 60 h, at 10 µM, stronger effect = lower value.
The nature of experiment [13]: inhibitors of the yeast RAM network, pilot screen, dse1pr::URA3 reporter, 5-FOA selection (AID 869;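 active means inhibition over a set limit, the all-compound mean plus 3 SD, in both replicate runs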;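 further: 0% = DMSO wells with no growth and 100% = 10 µM 1-NA-PP1 with full growth; RAM network block rescues cells from 5-FOA so hits raise OD615 growth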). The following applies: S. cerevisiae dse1pr::URA3 5-FOA growth, OD615, 2 d; at 10 µM; stronger effect = higher value; strain carries analog-sensitive mutant Cbk1 kinase.
Experiment [14] is described as follows: RAM signaling pathway blockade in yeast – S. cerevisiae, Pdr1DBD-CYC8 efflux-inhibited sensitized strain, primary screen (AID 1298;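 active means RAM network inhibition above 8.4% in each of two replicates, 3 SD over the compound average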;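 further: 0% = DMSO untreated cells without growth and 100% = 10 µM 1-NA-PP1 full growth; higher means more yeast growth rescued from 5-FOA killing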). The following applies: S. cerevisiae cbk1-as DSE1-URA3 strain, 5-FOA growth OD615, 2 d; at 50 µM; stronger effect = higher value.
Experiment [15] can be described thus: growth suppression of beta-catenin knockout HCT116, pilot screen, human colon tumor cells (AID 823;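 active means cell viability at or below a set limit in both duplicate runs, the limit being the all-compound median minus 4 SD, cut at about 23% in these data, passing the limit was not always enough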;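 further: 0% = wells killed by 20 µM Hyamine and 100% = untreated DMSO cell wells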). The following applies: CellTiter-Glo, 60 h, at 10 µM, stronger effect = lower value.
The mark [16] stands for this setting: H69AR cells + 2 uM doxorubicin, measured here: viability with 2 uM doxorubicin, stronger effect = lower value.
Where [17] appears, read: H69AR cells, compound alone cytotoxicity.

SMILES strings stand for the structures. Results filed as inconclusive are left out. The source made the active and inactive calls.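 How the source made its calls, unless noted: active means viability loss from added drug above about 55%, and viability with drug at most 40%, in both replicates (limit read from the data, passing the limit was not always enough); inconclusive means both conditions met in only one replicate; inactive means neither replicate meets both conditions.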

Receptor tyrosine-protein kinase erbB-2 (Homo sapiens), sequence (P04626 whole entry, looked up): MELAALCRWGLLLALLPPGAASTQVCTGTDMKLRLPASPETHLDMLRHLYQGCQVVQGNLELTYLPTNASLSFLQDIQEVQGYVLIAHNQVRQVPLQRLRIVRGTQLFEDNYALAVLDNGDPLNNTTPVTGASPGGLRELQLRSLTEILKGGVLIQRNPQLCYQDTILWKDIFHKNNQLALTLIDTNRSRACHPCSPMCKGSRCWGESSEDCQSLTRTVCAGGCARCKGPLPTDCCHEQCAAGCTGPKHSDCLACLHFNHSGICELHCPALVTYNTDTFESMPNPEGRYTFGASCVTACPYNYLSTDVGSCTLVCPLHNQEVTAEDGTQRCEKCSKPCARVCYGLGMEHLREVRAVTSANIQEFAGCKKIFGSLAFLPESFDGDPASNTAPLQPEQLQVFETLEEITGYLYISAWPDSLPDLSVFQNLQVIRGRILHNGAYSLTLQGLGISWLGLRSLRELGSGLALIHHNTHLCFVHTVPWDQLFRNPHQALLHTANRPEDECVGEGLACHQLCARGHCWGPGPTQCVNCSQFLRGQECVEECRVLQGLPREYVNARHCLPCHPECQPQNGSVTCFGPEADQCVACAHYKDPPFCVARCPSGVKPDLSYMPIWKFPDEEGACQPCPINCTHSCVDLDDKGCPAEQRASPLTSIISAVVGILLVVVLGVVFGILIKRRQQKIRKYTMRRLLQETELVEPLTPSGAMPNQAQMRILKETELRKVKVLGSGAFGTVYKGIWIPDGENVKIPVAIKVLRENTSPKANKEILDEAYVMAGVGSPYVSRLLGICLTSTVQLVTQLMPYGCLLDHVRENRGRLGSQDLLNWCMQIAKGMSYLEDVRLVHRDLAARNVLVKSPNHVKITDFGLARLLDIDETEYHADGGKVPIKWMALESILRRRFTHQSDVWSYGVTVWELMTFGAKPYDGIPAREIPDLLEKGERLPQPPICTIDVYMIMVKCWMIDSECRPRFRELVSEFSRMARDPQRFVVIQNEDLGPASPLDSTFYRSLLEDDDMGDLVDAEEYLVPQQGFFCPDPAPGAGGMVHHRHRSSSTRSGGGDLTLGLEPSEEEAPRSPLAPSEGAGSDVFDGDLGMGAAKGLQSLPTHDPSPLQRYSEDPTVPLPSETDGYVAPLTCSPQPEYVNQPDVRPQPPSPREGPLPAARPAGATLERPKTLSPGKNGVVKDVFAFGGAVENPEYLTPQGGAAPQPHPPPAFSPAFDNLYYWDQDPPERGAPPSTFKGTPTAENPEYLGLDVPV

`CCOC(=O)c1cc2c(=O)n3ccccc3nc2n(CCCOC)c1=NC(=O)C(C)(C)C`: the viability – broadly, a read-out of living cells in per cent, often relative to untreated cells – in [1] was 91%; in experiment [3], 91% (inactive); in [4] it was 105% (inactive); in experiment [5] it was 83.7% (inactive); in experiment [6] (setting [16]) it was 60.6%; in experiment [6] (setting [17]), 83.7%. In addition, the viability in experiment [12] was 91.4% (inactive). Besides, in [2], the Her2 level is 92% (inactive). For the same molecule, in experiment [6] (H69AR cells + 2 uM doxorubicin), the differential viability (reversal) was 23.1% (inactive). Further, the inhibition (usually the change of the read-out against control, counted positive when it falls) in experiment [7] was -7.4% (inactive); in experiment [8], -3.17% (inactive); in [13], 2.98% (inactive). The figures for the growth inhibition in experiment [9] and in experiment [10] were -11% (inactive) and 7.96% (inactive), respectively. Also, in experiment [11], the viability increase was -2.09% (inactive). The RAM network inhibition in [14] is 2.11% (inactive).
As for `O=C(c1cnccn1)N(c1ccccc1)C1(C(=O)NC2CCCC2)CCCCC1`, the viability in [1] was 118%; in experiment [3], 118% (inactive); in experiment [4], 96% (inactive); in experiment [5], 99.1% (inactive); in experiment [6] (setting [16]) it was 102%; in experiment [6] (setting [17]), 99.1%. Besides, the viability in experiment [12] is 96% (inactive). Also, the Her2 level in experiment [2] is 106% (inactive). For the same molecule, the differential viability (reversal) in experiment [6] (H69AR cells + 2 uM doxorubicin) was -2.94% (inactive). Moreover, the inhibition was -8.77% (inactive) in experiment [7], -1.75% (inactive) in experiment [8] and 1.56% (inactive) in experiment [13]. Besides, the growth inhibition in experiment [9] is -9.55% (inactive); in [10], -12.1% (inactive). Besides, in experiment [11], the viability increase is -1.49% (inactive). Also, the RAM network inhibition in [14] is 3.39% (inactive).
Regarding `O=C(CCNS(=O)(=O)c1cccc2nsnc12)NCc1cccs1`, the viability in experiment [1] was 101%; in experiment [3], 101% (inactive); in [4], 94.3% (inactive); in [5], 96% (inactive); in [6] (setting [16]), 95.4%; in experiment [6] (setting [17]), 96%. Also, in experiment [12], the viability is 95.4% (inactive). In addition, the Her2 level in [2] is 85.5% (inactive). Besides, the differential viability (reversal) in experiment [6] (H69AR cells + 2 uM doxorubicin) is 0.62% (inactive). For the same molecule, the inhibition in [7] is -9.45% (inactive); in experiment [8], 4.13% (inactive); in experiment [13], 1.54% (inactive). The growth inhibition is -4.72% (inactive) in experiment [9] and -7.42% (inactive) in [10]. Moreover, the viability increase in experiment [11] is -3.39% (inactive). Besides, the RAM network inhibition in experiment [14] is 3.13% (inactive).
On to `Nn1c(Cc2ccccc2F)nnc1SCC(=O)N1CC(=O)Nc2ccccc21`, for which the viability in [1] was 112%; in experiment [3] it was 112% (inactive); in experiment [4], 109% (inactive); in experiment [5] it was 84.1% (inactive); in experiment [6] (setting [16]), 86.1%; in experiment [6] (setting [17]), 84.1%. The viability in [15] was 114% (inactive). Also, in [2], the Her2 level was 94.5% (inactive). For the same molecule, in experiment [6] (H69AR cells + 2 uM doxorubicin), the differential viability (reversal) was -1.98% (inactive). Further, the inhibition in experiment [7] was -2.86% (inactive); in experiment [8], -10.7% (inactive); in [13], 2.1% (inactive). The values for the growth inhibition in experiment [9] and in [10] were -11.9% (inactive) and -7.2% (inactive), respectively. Also, the viability increase in experiment [11] was -2.14% (inactive). For the same molecule, the RAM network inhibition in experiment [14] is 3.29% (inactive).
On to `CN1C(=O)C(O)(CC(=O)c2ccc(F)cc2)c2cc(Br)ccc21` (stereo not given), for which the viability was 85.5% in [1]; 85.5% (inactive) in experiment [3]; 76.8% (inactive) in experiment [4]; 20.1% (active) in experiment [5]; 50.9% in [6] (setting [16]); 20.1% in [6] (setting [17]). Besides, the viability in experiment [12] is 15.8% (active). In addition, in [2], the Her2 level was 86.5% (inactive). Besides, the differential viability (reversal) in experiment [6] (H69AR cells + 2 uM doxorubicin) was -30.8% (inactive). For the same molecule, the values for the inhibition in experiment [7], in experiment [8] and in experiment [13] were -5.2% (inactive), 2% (inactive) and 1.45% (inactive), respectively. The growth inhibition in [9] was -8.62% (inactive); in experiment [10] it was -8.46% (inactive). In addition, in experiment [11], the viability increase was -6.12% (inactive). For the same molecule, in experiment [14], the RAM network inhibition is -0.67% (inactive).
As for `Cc1ccc(C(C(=O)NC2CCCCC2)N2CCOCC2)cc1` (stereo not given), the viability in experiment [1] is 95%; in experiment [3], 95% (inactive); in experiment [4], 106% (inactive); in experiment [5] it was 95.8% (inactive); in [6] (setting [16]) it was 91.7%; in experiment [6] (setting [17]), 95.8%. In experiment [12], the viability is 89.3% (inactive). Besides, the Her2 level in experiment [2] was 100% (inactive). Moreover, the differential viability (reversal) in [6] (H69AR cells + 2 uM doxorubicin) was 4.12% (inactive). Moreover, the inhibition in [7] was -5.89% (inactive); in experiment [8] it was -4.13% (inactive); in [13], 1.07% (inactive). Besides, the growth inhibition was -9.79% (inactive) in experiment [9] and -10.3% (inactive) in [10]. Further, the viability increase in experiment [11] is -2% (inactive). In addition, the RAM network inhibition in experiment [14] was 7.79% (inactive).
On to `CC(=O)c1cccc(NC(=O)CCNS(=O)(=O)c2cccc3nsnc23)c1`, for which the viability is 86% in [1]; 86% (inactive) in experiment [3]; 95.6% (inactive) in experiment [4]; 106% (inactive) in [5]; 94.5% in experiment [6] (setting [16]); 106% in [6] (setting [17]). In addition, in [12], the viability is 93.5% (inactive). Besides, the Her2 level in experiment [2] was 78% (inactive). The differential viability (reversal) in experiment [6] (H69AR cells + 2 uM doxorubicin) is 11.8% (inactive). In addition, the values for the inhibition in experiment [7], in [8] and in experiment [13] were -6.58% (inactive), 6.19% (inactive) and 1.73% (inactive), respectively. Also, the growth inhibition was -5.2% (inactive) in [9] and -11% (inactive) in experiment [10]. Moreover, the viability increase in experiment [11] was -2.11% (inactive). Moreover, the RAM network inhibition in experiment [14] was 2% (inactive).
For `COc1ccc(C(C(=O)NC2CCCCC2)N2CCC3(CC2)OCCO3)cc1` (stereo not given), the viability was 86% in [1]; 86% (inactive) in experiment [3]; 114% (inactive) in [4]; 100% (inactive) in experiment [5]; 93.5% in [6] (setting [16]); 100% in [6] (setting [17]). In experiment [12], the viability is 88.8% (inactive). Moreover, in experiment [2], the Her2 level is 98% (inactive). Besides, in experiment [6] (H69AR cells + 2 uM doxorubicin), the differential viability (reversal) is 6.97% (inactive). Moreover, the results for the inhibition in experiment [7], in experiment [8] and in [13] were -7.81% (inactive), 5.71% (inactive) and 2.62% (inactive), respectively. Moreover, the growth inhibition in [9] is -7.27% (inactive); in experiment [10], -6.88% (inactive). Besides, in [11], the viability increase was -2.42% (inactive). The RAM network inhibition in [14] was 2.77% (inactive).
For the molecule `CCOC(=O)c1cc2c(=O)n3ccccc3nc2n(CC(C)C)c1=NC(=O)c1ccco1`, the viability was 84.5% in [1]; 84.5% (inactive) in [3]; 70.4% (inactive) in experiment [4]; 7.19% (active) in experiment [5]; 2.75% in [6] (setting [16]); 7.19% in [6] (setting [17]). In experiment [12], the viability was 37.7% (inactive). In addition, in experiment [2], the Her2 level is 83% (inactive). The differential viability (reversal) in experiment [6] (H69AR cells + 2 uM doxorubicin) is 4.44% (inactive). In addition, the figures for the inhibition in experiment [7], in experiment [8] and in experiment [13] were -2.47% (inactive), -3.33% (inactive) and 0.955% (inactive), respectively. In addition, the growth inhibition in experiment [9] was 1.45% (inactive); in experiment [10] it was 4.24% (inactive). Moreover, the viability increase in experiment [11] is -7.74% (inactive). The RAM network inhibition in experiment [14] is 5.64% (inactive).
Take `CCOCCCNC(=O)C(c1ccccc1)N(Cc1ccc2c(c1)OCO2)C(=O)CNC(C)=O` (stereo not given): the viability was 100% in [1]; 100% (inactive) in experiment [3]; 97.7% (inactive) in experiment [4]; 105% (inactive) in experiment [5]; 102% in [6] (setting [16]); 105% in [6] (setting [17]). Also, in experiment [15], the viability was 98.6% (inactive). Besides, in experiment [2], the Her2 level is 108% (inactive). The differential viability (reversal) in experiment [6] (H69AR cells + 2 uM doxorubicin) is 2.97% (inactive). In addition, the inhibition was -6.3% (inactive) in experiment [7], 1.59% (inactive) in experiment [8] and 0.43% (inactive) in experiment [13]. The growth inhibition in experiment [9] is 3.28% (inactive); in [10] it was -2.68% (inactive). For the same molecule, the viability increase in experiment [11] was -3.36% (inactive). Moreover, the RAM network inhibition in [14] was 1.52% (inactive).

For the origin of these results see PubChem BioAssay.
